# Measured values published in PubChem BioAssay AID1347076 (National Center for Advancing Translational Sciences (NCATS), 2019).
# The campaign covered roughly 400,000 compounds. About 13,000 (3.2%) were called active. Roughly 18% stayed inconclusive and do not appear here. The entries come from a sample that favours actives as a whole. Values without a mark were called inactive. Calls come from the whole dose curve; as a rule, active = well fitted cell-killing curve with a large enough effect; inconclusive = small, poorly fitted or top-dose-only effect, or effect the other way; inactive = flat fitted curve, though single readings scatter.
# Test: qHTS assay for MDR1-selective chemotherapeutics: Primary screen using the drug-selected MDR subline cells KB-V1; note: nearly all actives have a fitted effect of over 60% in size
# Details: KB-V1 MDR cells viability, CellTiter-Glo, 72 h; series mostly up to 46.1 µM; activity change, negative = cytotoxicity: at the top concentration
# Summary of the method: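 Drug-selected KB-V1 cells, grown in DMEM lacking phenol red with 10% FBS, receive compound titrations; after three days at 37 degrees C, surviving cell ATP is quantified by CellTiter-Glo luminescence and responses normalized and curve-fitted.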
# % is set by controls: 0 for no effect and ±100 for the full control effect; potency is the fitted concentration of half-maximal effect.
SMILES,"activity change, negative = cytotoxicity",Potency
COc1ccc(-c2noc(CSc3nnc(-c4ccccc4)n3-c3ccc(F)cc3)n2)c(OC)c1,-23.8%,–
CC(C)CN1CCC1(C)C(=O)Nc1ccc(OC(F)F)cc1 (configuration not stated),-2.57%,–
COc1ccc(C(C(O)C(=O)c2c[nH]c3ccccc23)N2CCN(c3ccccc3)CC2)cc1 (configuration not stated),-8.03%,–
CCCNC(=O)C(CC)n1nc(CC)n2c(cc3oc(C)cc32)c1=O (configuration not stated),-12%,–
O=C1NC[C@H](Cc2ccc(O)cc2)N(C[C@@H]2CCCN2C[C@H](Cc2ccccc2)N2C[C@H](Cc3ccccc3)N(CC3CCCCC3)C(=O)C2=O)C1=O,-5.11%,–
Cc1cc(NC(=O)c2cc(-c3cccs3)on2)nn1Cc1ccc(Cl)cc1,–,9.2 µM (active)
COc1ccccc1N1CCN(c2ncnc3onc(-c4cccc(Cl)c4)c23)CC1,5.03%,–
COc1ccc(C(C(=O)NC2CCCCC2)N(C(=O)Cc2c[nH]c3ccccc23)c2ccccc2)cc1OC (configuration not stated),–,23.1 µM (active)
CCc1nc2ccc(C(=O)Nc3ccc(OC)c(OC)c3)cn2c1N(C)C(=O)c1cccc(OC)c1,3.04%,–
CC(=O)NC(=S)NNC(=O)c1ccc(Br)cc1,-2.46%,–
COc1ccc(S(=O)(=O)Nc2ccc3oc(C)c(C(C)=O)c3c2)cc1,–,2.59 µM (active)
O=[N+]([O-])c1ccc(/C=C/c2ccc3cccnc3c2)cc1,-13.4%,–
COc1ccc(OC)c(NC(=O)CSC2=Nc3ccccc3C3=NC(CC(=O)NCCc4ccccc4)C(=O)N23)c1 (configuration not stated),11%,–
COc1ccc(CCNC(=O)Nc2ccc3c(c2)c(=O)n(C)n3C)cc1OC,2.68%,–
CC1(C(=O)NS(=O)(=O)c2ccc(Cl)cc2)CCN1C(=O)CC1CCCC1 (configuration not stated),5.47%,–
COc1cc(C(C)=O)ccc1OC(C)C(=O)Nc1ccc(S(=O)(=O)N2CCCC2)cc1 (configuration not stated),0%,–
CCOC(=O)[C@]12CCC=C1N(Cc1ccco1)C(=O)[C@H](CC(=O)NCc1cccc(C(F)(F)F)c1)C2,-5.43%,–
COc1cc(C(=O)Nn2c(CC(C)C)nc3ccccc3c2=O)cc(OC)c1OC,-5.04%,–
O=C(NCCc1ccccc1)c1ccc2c(c1)N(Cc1ccccc1)CCS2,-0.57%,–
COc1ccc(C)cc1N(CC(=O)N1CCC(C)CC1)S(=O)(=O)c1ccc(C)cc1,-20%,–
COc1ccc(-c2noc(CSc3nc(C)cc(=O)[nH]3)n2)cc1OC,0%,–
COC(=O)C1NN=C(C(=O)c2ccc(Br)cc2)C1c1cccc(Br)c1 (configuration not stated),–,23.1 µM (active)
CCCCc1c(-c2ccc(Cl)cc2)ncn1CCc1ccccc1OC,–,13 µM (active)

SMILES,"activity change, negative = cytotoxicity",Potency
COc1ccc(C/C(N)=N/OC(=O)c2ccco2)cc1OC,-7.55%,–
Cc1cc(Cl)ccc1OCCCC(=O)Nc1cccc(-n2cnnn2)c1,-0.681%,–
CCc1nc2c(=O)[nH]cnc2o1,19.1%,–
Cc1ccc(NC(=O)CN(C)Cc2ccc(F)cc2)c([N+](=O)[O-])c1,–,9.2 µM (active)
O=C(Nc1cc(F)ccc1F)c1ccc2c(=O)n3c(nc2c1)CCC3,1.07%,–
COc1cc(C(=O)OC(C)C(=O)NCC2CCCCC2)cc(NC(=O)c2ccco2)c1OC (configuration not stated),–,20.6 µM (active)
CCOc1ccc(C(=O)Nc2ccc3nc4c(c(Nc5ccccc5OC)c3c2)CCCC4)cc1,0%,–
CCOC(=O)[C@]12CCCC=C1N(Cc1cccc3ccccc13)C(=O)[C@H](CC(=O)NCC13CC4CC(CC(C4)C1)C3)C2,-24.8%,–
CC(OC(=O)c1cccnc1Cl)C(=O)NC1CCCCC1 (configuration not stated),2.47%,–
COC(=O)c1ccc(Cn2c(SCC(=O)N(C)c3ccccc3)nc3ccccc32)cc1,4.47%,–
OCCNc1nc(Nc2ccc(Cl)c(Cl)c2)nc2ccccc12,–,9.2 µM (active)
O=C(CN1C(=O)c2cccc3cccc1c23)Nc1ccccc1,-9.9%,–
Cc1ccc(CNC(=O)CCc2c(C)nc3c(c(C)nn3-c3ccccc3)c2C)cc1,-3.47%,–
CC1CC(NC(=S)N(C)C)CC(C)(C)C1 (configuration not stated),-7.02%,–
O=C(N/N=C/c1cccc(Br)c1)c1ccc(N2CCCC2=O)cc1,–,16.4 µM (active)
CSc1ccc(S(=O)(=O)NC2CCCCC2)cc1,-15.7%,–
O=C(C1CCN(S(=O)(=O)c2ccc(Br)s2)CC1)N1CCN(C2CCCCC2)CC1,-11.7%,–
COCCNc1nc(N)c([N+](=O)[O-])c(N2CCCCCC2)n1,-0.779%,–
COc1ccc(/C=C/C(=O)c2cc(Br)ccc(=O)c2O)cc1,–,14.6 µM (active)
O=S1(=O)CC(N2CCN(CCO)CC2)CN1Cc1cn(Cc2ccc(Cl)cc2)nn1 (configuration not stated),-0.0484%,–
CC1CC(=O)Nc2ccccc2N1C(=O)COc1ccc2cc(Br)ccc2c1 (configuration not stated),–,16.4 µM (active)
COc1cccc(NC(=O)CN(C)C(=O)Cc2ccc(Cl)cc2Cl)c1,-6.54%,–
Cn1c(C(=O)NCCCN2CCCCC2)cc2sccc21,1.47%,–

SMILES,"activity change, negative = cytotoxicity",Potency
CCOc1ccc(NC(=O)c2ccccc2NS(C)(=O)=O)cc1,-0.444%,–
Cc1ccc(-c2nc(COC(=O)c3c(C)noc3C)cs2)cc1,–,23.1 µM (active)
COc1ccc(C(C)C)cc1-c1ccc2nncn2c1,0.562%,–
O=C1N(Cc2ccccc2)c2ccc(Cl)cc2C1(O)c1c[nH]c2ccccc12 (configuration not stated),15.1%,–
O=C(NCc1ccccn1)[C@@H]1CCCN1C(=O)[C@@H]1CCCN1C(=O)c1ccccc1,-11.2%,–
COc1cc(Cl)c(C)cc1NC(=O)CSc1nnc(-c2ccco2)n1CC(C)C,–,4.11 µM (active)
COc1cc(C)c(C)cc1S(=O)(=O)N1CCCc2ccccc21,-18.2%,–
O=C(CCc1nc2sc3c(c2c(=O)[nH]1)CCCC3)NCC(=O)Nc1ccccc1Br,-26.1%,–
O=C(CCn1c(=O)c2ccccc2n(Cc2ccc(Cl)cc2)c1=O)NCc1ccc2c(c1)OCO2,-6.5%,–
COc1ccc2c(c1)CCc1c(C(=O)Nc3cc(C)ccc3O)noc1-2,11.3%,–
COc1ccc2c(c1)C=C(C(=O)NCc1cc(Br)ccc1OC)CO2,7.07%,–
CCCNC(=O)C1(C)CCCN(Cc2cccc(C(F)(F)F)c2)C1 (configuration not stated),3.51%,–
Cc1cccc(NC(=O)CN2CCCN(S(=O)(=O)c3ccc(Br)s3)CC2)c1,-13.7%,–
COc1ccc2c(c1)CCc1c(C(=O)N3CCCC3)noc1-2,-12.9%,–
O=c1c2ccccc2n(Cc2cccc(Cl)c2)c(=O)n1Cc1ccccc1,0%,–
COc1ccccc1CNC(=O)c1ccccc1NC(=O)c1nsc2ccccc12,-0.717%,–
O=C(NN=Cc1ccc2c(c1)CCC2)c1ccccc1O,-0.911%,–
COc1cccc(C(NC(C)=O)c2nc(-c3ccccc3OC)cs2)c1 (configuration not stated),-18.7%,–
CCOc1ccc(S(=O)(=O)c2cn(Cc3ccc(OC)cc3)c3ccc(F)cc3c2=O)cc1,7.8%,–
Cc1nn(-c2ccccc2)c(C)c1NC(=O)COC(=O)c1cc(Cl)ccc1O,-4.72%,–
CCc1ccc(-c2cc(C(=O)NCc3ccco3)c3ccccc3n2)s1,1.92%,–
CCCN(CC(=O)NC(=O)NC1CCCCC1)CC(=O)Nc1cc(Cl)ccc1Cl,–,4.11 µM (active)
COC(=O)[C@]12CCCCC=C1N(Cc1ccc3c(c1)OCO3)C(=O)[C@H](CC(=O)NCc1cccs1)C2,-26.6%,–

SMILES,"activity change, negative = cytotoxicity",Potency
COc1ccc(Cl)cc1NC(=O)CN(C)C(=O)c1cn(-c2ccccc2)nc1-c1cccs1,-11%,–
O=C(CN1CCOCC1)N1CCCc2c1c(=O)oc1ccc(OCc3ccccc3)cc21,–,18.4 µM (active)
COc1ccc(/C=C/c2ccnc3ccccc23)cc1OC,-2.31%,–
CCCCc1nc2ccc(F)cc2cc1C,-2.71%,–
Clc1ccccc1SCc1nc2ccccc2[nH]1,–,20.6 µM (active)
CNC(=O)c1sc(NCc2ccccc2OC)nc1C,-22.9%,–
Cc1ccc(Cc2nc3ccccc3nc2SCC(=O)Nc2cccc(C(F)(F)F)c2)cc1,0%,–
COc1cc(OC)c2c(c1)OC(=O)CC2c1cc(OC)c(OC)c(OC)c1 (configuration not stated),6.5%,–
CCCCC(=O)OC1=CN(Cc2ccccc2)S(=O)(=O)c2ccccc21,-1.9%,–
CCc1nc2ccc(C(=O)N3CCN(S(=O)(=O)CC)CC3)cn2c1N(C=O)CCC(C)C,-1.32%,–
CN(C)C(=O)COC(=O)c1cccc(S(=O)(=O)N2CC3(C)CC2CC(C)(C)C3)c1 (configuration not stated),-7.77%,–
CCCN(CCC)S(=O)(=O)c1cc2c(cc1Br)CCN2C(=O)CC,-21%,–
COc1ccccc1NC(=O)C1=C(C)Nc2ncnn2C1c1sccc1C (configuration not stated),0%,–
CC(=O)N1CCN(Cc2cc(=O)oc3cc(C)ccc23)CC1,23.4%,–
CC1(C(=O)NS(=O)(=O)c2cccs2)CCN1C(=O)Cc1ccc(-c2ccccc2)cc1 (configuration not stated),2.38%,–
O=C(CN1CCc2ccccc2C1)Nc1cccc(S(=O)(=O)N2CCOCC2)c1,–,18.4 µM (active)
CC(=O)NC1=NN(C(C)=O)C(C)(CCS(=O)(=O)c2ccc(Cl)c(Cl)c2)S1 (configuration not stated),-0.186%,–
CC[C@@H]1CC2=C(C(=O)OC(C)(C)O2)[C@@H](CC)O1,2.71%,–
COc1cc(C2CC(=O)Oc3cc(OC)c(OC)c(OC)c32)cc(OC)c1OC (configuration not stated),-0.0159%,–
Cc1cccc(N2CCN(C(=O)c3cnc(N4CCCC4)nc3C)CC2)c1C,19.2%,–
COc1cccc(C(=O)Nc2ccc3nc4n(c(=O)c3c2)CCCCC4)c1,-4.99%,–
Cc1cc(C)cc(NC(=O)CSCc2cnn(-c3ccccc3)c2-n2cccc2)c1,–,18.4 µM (active)
COc1ccc(Cl)cc1NC(=O)CSc1nc2ccccc2c2nc(-c3ccccc3)nn12,2.49%,–
